Laboratory results from PubChem BioAssay AID1362 (SRMLSC, 2008).
Screen size: about 190,000 compounds; about 4,000 (2.1%) were called active. Rule as the data show it: active = inhibition above about 58%; inactive = the rest, inconclusive results apart; tested in S. cerevisiae. The full list was thinned out, with actives kept by preference.

Experiment: growth inhibition of WT strain, primary screen, mitochondrial fusion inhibitor project, WT and mutant strains, chemical genetic (AID 1362)
Conditions: mitochondrial fusion phenotypic screen, at 10 µM
[1] = WT strain, growth inhibition, stronger effect = higher value

| Structure (SMILES) | inhibition [1] | inhibition (mutant strain inhibition) [%] |
| --- | --- | --- |
| COc1ccc(Br)cc1CN(C)CC(=O)Nc1cc(Cl)cc(Cl)c1 | 64.1% (active) | -2.55 |
| CCn1ccnc1CN1CCCC(C(=O)c2ccc3c4c(cccc24)CC3)C1 (configuration not stated) | 42.3% (inactive) | 36.2 |
| O=C(Oc1cccc(O)c1)C1CCCCC1 | -7.96% (inactive) | 7.95 |
| CC(C)NC(=S)N1CCN(S(C)(=O)=O)CC1 | -2.96% (inactive) | 11.2 |
| CCOC(=O)Cc1csc(NC(=O)CSc2nc(C)cc(=O)[nH]2)n1 | 15.9% (inactive) | 18.4 |
| O=C(NCc1ccccc1)C1CCCN(c2nc3ccsc3c(=O)s2)C1 (configuration not stated) | -14.1% (inactive) | 0.23 |
| O=C(NCC1COc2ccccc2O1)C1(c2ccccc2)CCCC1 (configuration not stated) | 13.2% (inactive) | 3.88 |
| Cn1c(N)c(C(=O)COC(=O)c2ccccc2NCc2ccco2)c(=O)n(C)c1=O | 12.2% (inactive) | -19.6 |
| CC(Oc1ccc2ccccc2c1)C(=O)NNC(=S)NC(=O)c1ccco1 (configuration not stated) | 86.5% (active) | 80.5 |
| CCc1cc(-c2n[nH]c(=S)n2CC(C)C)cs1 | 66.2% (active) | -0.18 |
| CCCS(=O)(=O)N1CCC(CCOc2ccccc2)(C(=O)OCC)CC1 | 5.25% (inactive) | -7.89 |
| CCC1(CC)Cc2ccccc2-c2nc3ccccc3c(=O)n21 | -30.3% (inactive) | 0.33 |
| O=[N+]([O-])c1ccc(Sc2n[nH]c(-c3ccco3)n2)nc1 | -3.94% (inactive) | -1.1 |
| S=c1[nH]nc(COc2ccccc2)n1-c1ccccc1 | -7.14% (inactive) | -7.05 |
| O=C(Nc1cccc(O)c1)c1ccc(C(=O)c2ccccc2)o1 | -18.9% (inactive) | 0.34 |
| O=C1NC(Nc2nc3ccccc3s2)(C(F)(F)F)C(=O)N1C1CCCCC1 (configuration not stated) | 68.5% (active) | 15.8 |
| Clc1ccc(C2=CSC3=Nc4cccc5cccc(c45)N23)cc1 | 61% (active) | 25.3 |
| CCOC(=O)N1CCN(S(=O)(=O)c2cc(Br)cc3c2N(C(=O)C2CC2)CC3)CC1 | -4.28% (inactive) | 4.16 |
| COc1ccccc1CNC(=O)CNC(=O)c1cn(-c2ccccc2OC)c(=O)c2ccccc12 | -8.54% (inactive) | 3.48 |
| O=C(Nc1ccc(Cl)cn1)Nc1cccs1 | 8.8% (inactive) | 18.2 |
| COc1ccc(CCN=C2SCC(=O)N2Cc2ccccc2)cc1OC | -7.75% (inactive) | -8.9 |
| O=C(CN1CCN(c2ccc(Cl)cc2)CC1)NCc1cccs1 | 14.4% (inactive) | -1.49 |
| O=c1c(-c2ccc3c(c2)OCCO3)c(C(F)(F)F)oc2cc(O)cc(O)c12 | 70.7% (active) | 42.8 |
| O=C(O)CC/C(=N\NC(=O)c1ccc(F)cc1)c1ccc(Br)cc1 | -0.54% (inactive) | 7.09 |
| Cc1ccccc1NC(=O)CNc1ccccc1N1CCCCC1 | 67.2% (active) | 13.6 |
| O=C(Nc1ccon1)c1sc2ccccc2c1Cl | 3.3% (inactive) | 0.77 |

| Structure (SMILES) | inhibition [1] | inhibition (mutant strain inhibition) [%] |
| --- | --- | --- |
| COC(=O)c1sc2ncccc2c1OCc1ccc(Cl)cc1Cl | 12.8% (inactive) | -2.97 |
| O=C(COc1ccc(Cl)cc1[N+](=O)[O-])N1CCCCC1 | 1.62% (inactive) | -14.6 |
| O=C(CCCn1c(SCC(=O)c2ccc(F)cc2)nc2ccccc2c1=O)NCc1ccco1 | 7.88% (inactive) | 15.5 |
| Cc1ccc2cc(C#N)c(NCCNC(=S)NCCCN3CCOCC3)nc2c1 | 10.9% (inactive) | 3.33 |
| Brc1ccc(CSc2ccc(-c3ccco3)nn2)cc1 | 12.2% (inactive) | -1.7 |
| CCCC1CCC(=NNC(=S)NCCc2ccccc2)CC1 (configuration not stated) | 66.8% (active) | 40.1 |
| Cc1nn(-c2ccccc2)c(Cl)c1C(=O)Nc1ccccc1 | 24.7% (inactive) | -5.62 |
| Cc1ccccc1-c1n[nH]c(=S)n1C | -5.68% (inactive) | 4.36 |
| Cc1ccc2c(c1)C1CN(C)CCC1N2C(=O)c1ccccc1NS(=O)(=O)c1ccc(F)cc1C (configuration not stated) | -2.24% (inactive) | -7.82 |
| NC(=O)c1ccc(NC(=O)COC(=O)c2c3c(nc4ccccc24)/C(=C\c2ccc4c(c2)OCO4)CCC3)cc1 | 62.3% (active) | -2.13 |
| Cc1cc(-c2nnc(CCC(=O)NC(c3ccccc3)c3ccccc3)o2)no1 | 7.01% (inactive) | 6.86 |
| CC(C)(C)NC(=O)NC(=O)COC(=O)Cc1c(F)cccc1Cl | -15.4% (inactive) | 1.6 |
| CCOC(=O)c1cccc(NC(=O)CCOc2ccccc2)c1 | 3.69% (inactive) | 2.18 |
| COc1ccc(N2CCN(Cc3ccc(Br)s3)CC2)cc1 | 20.2% (inactive) | 14.9 |
| OCCC1CN(Cc2ccc3nsnc3c2)CCN1C1CCCC1 (configuration not stated) | 2.03% (inactive) | 2.69 |
| CC1CC(C)(C)NC(=S)N1CCC(=O)N1CCN(Cc2ccccc2)CC1 (configuration not stated) | -6.52% (inactive) | -4.03 |
| Cc1cc2ccccc2n1CCC(=O)O | 7.54% (inactive) | 5.92 |
| CC(=O)Nc1cccc(-c2nc3ccccc3s2)c1C | -0.41% (inactive) | -5.28 |
| Cn1cccc1C(C#N)c1ccccc1C#N (configuration not stated) | -2.23% (inactive) | -5.92 |
| COc1ccc(NS(=O)(=O)c2ccc(O)c(C(=O)OCC(=O)NC3CCCCC3)c2)cc1 | -15% (inactive) | 17.3 |
| O=C(O)CSc1nccc2ccccc12 | -2.02% (inactive) | -7.45 |
| CCOc1ccccc1NC(=O)Nc1cc(OC)ccc1OC | -4.32% (inactive) | 11.2 |
| CCOc1c(Cl)cc(/C=N/O)cc1OC | -6.94% (inactive) | -20.7 |
| COc1ccc(CS(=O)/C(Cl)=C(/Cl)C(=O)Nc2ccc(OC)nc2)cc1 (configuration not stated) | 80% (inactive) | 83.5 |
| CCCc1cc(-c2nc(-c3ccc(C)cc3)cs2)ccn1 | 77.9% (active) | 50.8 |
